According to PubChem BioAssay AID1159580 (chemical genetic matrix, 2015):
In all, about 5,500 compounds went through this assay and about 2,000 (36%) were called active. About 18% were inconclusive and are not listed. Rule as the data show it: active = normalized growth mostly below about 0.91 (no sharp cut-off); inconclusive = no clear call, values can overlap the other calls; inactive = mostly above about 0.92. The list shows a part of the results.

Assay: chemical genetic growth profiling, strain panel (AID 1159580);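 also: tested at 20 µM; growth read once vehicle control cultures reached saturation at 30 °C; 1 = growth at the plate median or of vehicle wells; lower values mean less growth of the strain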
Settings: S. cerevisiae deletion strains, growth OD

Measured: normalized growth

COc1cccc(OC)c1OCCNCC1CSc2ccccc2O1 (configuration not stated)
inactive: locus YAL040C, strain CLN3, hits give low values 1.01 | locus YDR363W, strain ESC2, hits give low values 0.936 | locus YER002W, strain NOP16, hits give low values 1.01 | locus YJR075W, strain HOC1, hits give low values 0.985 | locus YMR263W, strain SAP30, hits give low values 0.995 | locus YMR307W, strain GAS1, hits give low values 1.01 | locus YNL175C, strain NOP13, hits give low values 0.986 | locus YNL197C, strain WHI3, hits give low values 1.02 | locus YNL224C, strain SQS1, hits give low values 1 | locus YOR083W, strain WHI5 (second series), hits give low values 0.966 | locus YPL241C, strain CIN2, hits give low values 1

ONC(=Nc1ccccc1Cl)c1ccccc1Cl
active: locus YFR019W, strain FAB1, hits give low values 0.714 | locus YHR030C, strain SLT2, hits give low values 0.731 | locus YLR113W, strain HOG1, hits give low values 0.839
inactive: locus YAR019C, strain CDC15, hits give low values 0.999 | locus YBL105C, strain PKC1, hits give low values 0.987 | locus YBR135W, strain CKS1, hits give low values 0.992 | locus YBR136W, strain MEC1, hits give low values 0.986 | locus YBR160W, strain CDC28, hits give low values 0.993 | locus YDL017W, strain CDC7, hits give low values 0.988 | locus YDL028C, strain MPS1, hits give low values 0.985 | locus YDL101C, strain DUN1, hits give low values 0.993 | locus YDL108W, strain KIN28, hits give low values 0.979 | locus YDL132W, strain cdc53, hits give low values 0.997 | locus YDL214C, strain PRR2, hits give low values 0.824 | locus YDR052C, strain DBF4, hits give low values 0.983 | locus YDR054C, strain cdc34, hits give low values 0.992 | locus YDR226W, strain ADK1, hits give low values 0.987 | locus YDR477W, strain SNF1, hits give low values 0.859 | locus YER123W, strain YCK3, hits give low values 0.688 | locus YER133W, strain GLC7, hits give low values 0.833 | locus YFL009W, strain cdc4, hits give low values 0.999 | locus YFL029C, strain CAK1, hits give low values 0.996 | locus YFR003C, strain YPI1, hits give low values 0.989 | locus YFR028C, strain CDC14, hits give low values 0.997 | locus YGR040W, strain KSS1, hits give low values 0.81 | locus YGR052W, strain FMP48, hits give low values 0.786 | locus YGR092W, strain DBF2, hits give low values 0.839 | locus YHR079C, strain IRE1, hits give low values 0.889 | locus YHR082C, strain KSP1, hits give low values 0.829 | locus YHR205W, strain SCH9, hits give low values 0.875 | locus YIL147C, strain SLN1, hits give low values 0.983 | locus YJL095W, strain BCK1, hits give low values 0.697 | locus YJL128C, strain PBS2, hits give low values 0.95 | locus YJL157C, strain FAR1, hits give low values 0.785 | locus YJR016C, strain ILV3, hits give low values 0.986 | locus YJR066W, strain TOR1 (second series), hits give low values 0.729 | locus YJR066W, strain TOR1, hits give low values 0.769 | locus YKL048C, strain ELM1, hits give low values 0.922 | locus YKL067W, strain YNK1, hits give low values 0.817 | locus YKL101W, strain HSL1, hits give low values 0.854 | locus YKL193C, strain SDS22, hits give low values 1 | locus YKL203C, strain TOR2, hits give low values 0.891 | locus YLR133W, strain CKI1, hits give low values 0.841 | locus YLR403W, strain SFP1, hits give low values 0.832 | locus YML070W, strain DAK1, hits give low values 0.786 | locus YMR001C, strain CDC5, hits give low values 0.996 | locus YMR205C, strain PFK2 (second series), hits give low values 0.83 | locus YMR277W, strain FCP1, hits give low values 1 | locus YNL006W, strain LST8, hits give low values 0.997 | locus YNL020C, strain ARK1, hits give low values 0.809 | locus YNL161W, strain CBK1, hits give low values 0.994 | locus YNL183C, strain NPR1, hits give low values 0.86 | locus YNL207W, strain RIO2, hits give low values 0.99 | locus YNL222W, strain SSU72, hits give low values 0.993 | locus YNL307C, strain MCK1 (second series), hits give low values 0.811 | locus YOL078W, strain AVO1, hits give low values 0.993 | locus YOL136C, strain PFK27, hits give low values 0.806 | locus YOR061W, strain CKA2, hits give low values 0.69 | locus YOR119C, strain RIO1, hits give low values 0.886 | locus YOR231W, strain MKK1, hits give low values 0.836 | locus YOR329C, strain SCD5, hits give low values 0.998 | locus YPL031C, strain PHO85, hits give low values 0.824 | locus YPL153C, strain RAD53, hits give low values 0.777 | locus YPL204W, strain HRR25, hits give low values 0.859 | locus YPL209C, strain IPL1, hits give low values 0.992 | locus YPL256C, strain CLN2, hits give low values 0.904 | locus YPR025C, strain CCL1, hits give low values 0.993 | locus YPR106W, strain ISR1, hits give low values 0.99 | locus YPR111W, strain DBF20, hits give low values 0.994 | strain NNK1, hits give low values 0.992 | strain TSCII, hits give low values 0.991
